Only some compounds are listed: those with a hit (about 2.2% of all), similar ones and a draw of the others.
aSyn UTR inh = 5' untranslated region of α-synuclein, MLPCN primary screen. alpha-synuclein 5'UTR reporter, inhibitor activity. inhibition, % (tested at 7.5 µM). 300,000 tested, 0.82% active; in the data active = inhibition above about 60%;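 note: H4 neuroglioblastoma cells stably carrying SNCA 5'UTR luciferase fusion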
Ba/F3 V617F tox = loss of viability in JAK2V617F-driven Ba/F3 cells. Ba/F3 EpoR-JAK2V617F viability, ATP luminescence. inhibition, % at 5.6 µM. 220,000 tested, 1.1% active. AID 1446;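 active = inhibition above the campaign mean plus 3 SD over all tested compounds, cut at about 24% in these data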;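 note: cytokine-independent growth of Ba/F3 cells driven by EpoR plus mutant JAK2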
KLF5 inhibitor = inhibitors of KLF5 expression; inhibition, % at 5 µM; DLD-1 KLF5 promoter-luciferase reporter, luminescence; AID 1700; 290,000 tested, 0.23% active;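 active = inhibition above a per-plate limit of that plate's mean compound inhibition plus 3 SD, cut at about 60% in these data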;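 note: higher means less KLF5 promoter-driven luciferase light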
BaF3 tox = reduces parental Ba/F3 cell viability, JAK2V617F counter-screen. 220,000 tested, 1.1% active. CellTiter-Glo ATP luminescence. inhibition, % at 5.6 µM;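 active = inhibition above a per-campaign cutoff, the mean inhibition of all tested compounds plus 3 SD, cut at about 27% in these data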
APP transl inh = APP translation inhibition. SH-SY5Y APP 5'UTR-luciferase reporter, luminescence. inhibition, % at 2 µM. 190,000 tested, 0.82% active;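 active = inhibition above a set limit, derived from the sample mean plus 3 SD, cut at about 45% in these data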
IEC-6 tox = counter-screen for KLF5 inhibitors: cytotoxicity in IEC-6 cells; IEC-6 cytotoxicity, luminescence viability; inhibition, % at 5 µM; 290,000 tested, 0.78% active; AID 1825; in the data active = inhibition above about 22%
Hits are given with their value; i = inactive; ? = inconclusive; nt = no result shown.

SMILES	aSyn UTR inh	Ba/F3 V617F tox	KLF5 inhibitor	BaF3 tox	APP transl inh	IEC-6 tox
CCCCOc1ccccc1C1CC(=O)NC2=C1C(=O)CCC2 (centres undefined)	94	82	i	83	88	84
Cc1[nH]c(N=Nc2ccccc2)nc1N=Nc1ccccc1	62.7	i	i	i	nt	i
Cc1cc(OCC[N+]2(C)CCCCC2)nc2ccccc12	i	50	i	48	nt	i
O=C(NNC(=O)C(c1ccccc1)c1ccccc1)c1ccccn1	72	i	i	i	55	55
COc1ccc(/C=C/C(=O)NC(=S)NNC(=O)c2cccnc2)cc1	i	i	i	i	i	i
CCS(=O)(=O)N1N=C(c2cccc(NS(C)(=O)=O)c2)CC1c1ccc(C)cc1 (centres undefined)	i	i	i	i	i	i
COc1ccc(C(=O)Nc2ccc3[nH]c(-c4cccc(OC)c4)cc(=O)c3c2)cc1	i	i	i	i	91	i
O=C(c1ccc(F)cc1)C(CN1CCOCC1)c1ccccc1 (centres undefined)	i	i	i	i	94.8	i
CCc1cc(C(=O)N2CCCC(CCC(=O)N3CCN(c4ccccn4)CC3)C2)no1 (centres undefined)	i	i	i	i	i	i
CCOc1[nH]n(-c2ccc(Cl)cc2)c(=O)c1C=NCc1cccnc1	i	i	i	i	i	i
O=C(Nc1ccc2c(c1)OCCO2)c1cccc2nc3ccccc3nc12	?	i	i	i	45.7	i
COc1ccc(C2=CC(=O)C=CC2=O)cc1	i	i	i	i	48	i
CC1(C)CC(=O)C=C(Nc2ccc(C(=O)O)c(O)c2)C1	i	nt	i	nt	nt	i
CCOc1ccc(C(=O)NNC(=O)C2CC(=O)N(c3ccc(C)cc3)C2)cc1 (centres undefined)	i	nt	nt	nt	nt	nt
O=C(/C=C/c1ccc(F)cc1)NC(=S)Nc1ccccc1	i	nt	i	nt	nt	i
Cc1ccc(CSCC(=O)NCc2cccnc2)cc1	i	i	i	i	i	i
Cc1ccc2[nH]c3c(N4CCc5ccccc5C4)ncnc3c2c1	i	44	i	49	i	i
CCn1cc(CN2CCN(Cc3ccccc3)C(CCO)C2)c2ccccc21 (centres undefined)	i	nt	i	nt	nt	i
Clc1ccc(-c2cn3cccnc3n2)cc1	i	i	i	i	i	i
Nc1ncnc2c1ncn2[C@@H]1O[C@H](CO)C[C@@H]1O	i	i	i	i	nt	65.9
CCC(CO)[n+]1c(C)cc(/C=C2\Sc3ccccc3N2Cc2ccccc2)cc1C (centres undefined)	nt	68	i	61	i	i
COc1ccc(N(C=O)C(C(=O)Nc2c(C)cccc2C)c2ccccc2)cc1 (centres undefined)	i	nt	nt	nt	nt	nt
CC1Cc2cc(S(=O)(=O)N3CCC(C(=O)N(C)Cc4ccccc4)CC3)ccc2N1C(=O)C1CC1 (centres undefined)	i	nt	i	nt	nt	i
COC(=O)C1(C)NC(c2ccc(O)cc2)C2C(=O)N(c3ccc(C)cc3)C(=O)C21 (centres undefined)	i	nt	i	nt	nt	i
COc1ccc(/C=C2\SC(=S)N(CCC(=O)Nc3ccc(C(=O)O)cc3)C2=O)cc1	i	nt	i	nt	nt	i
SMILES	aSyn UTR inh	Ba/F3 V617F tox	KLF5 inhibitor	BaF3 tox	APP transl inh	IEC-6 tox
C=CC#CC[N+]1(CC#Cc2ccccc2)CCOCC1	i	i	i	i	i	i
c1ccc2c(c1)OCC(CNc1ncnc3sccc13)O2 (centres undefined)	i	60	i	62	i	i
Cc1ccc(-c2c[n+](Cc3cccc(Cl)c3)c3n2CCC3)cc1	i	82	i	75	nt	i
O=C(Cn1cnnn1)NCc1ccccc1	i	nt	i	nt	nt	i
COc1cc(C(=O)Nc2nc(C)c(Cc3ccc4c(c3)OCO4)s2)cc(OC)c1OC	i	82	i	74	86	i
COc1ccc(-c2cc3c(nn2)-c2ccccc2C3=O)cc1	98.4	i	i	i	i	i
CCCCCCOc1ccc(/C(N)=N/O)cc1	i	27	i	37	i	i
COc1ccc(/C=N/NC(=O)c2c(C)nc3ccc(Br)cn23)cc1OC	i	i	i	i	nt	i
O=S(=O)(c1ccc(Cl)cc1)c1snnc1-c1ccccc1	116	44	i	33	96	i
COc1ccc(-c2cc3nc(CCl)[nH]c(=O)c3s2)cc1	71.2	nt	i	nt	nt	i
COc1ccc(N/N=C(/N=Nc2nc(C)cc(=O)[nH]2)c2ccccc2)cc1	85	i	i	i	i	i
CCN1CCN(Cc2ccc(NC(=O)c3cc(NC(=O)c4cc(-c5ccc(OC)cc5)n[nH]4)cc(OC)c3)cc2C(F)(F)F)CC1	106	nt	nt	nt	nt	nt
CCCCN1CN(Cc2ccco2)CNC1=S	i	i	i	i	i	i
C[C@]12CC[C@@H]3c4ccc(OC(=O)c5ccccc5)cc4CC[C@H]3[C@@H]1CC[C@@H]2O	i	i	i	i	i	i
CC1(C)C(=O)Nc2ccccc2N1C(=O)Cn1ncc(Cl)c(Cl)c1=O	i	i	i	31.3	nt	i
CC(C)NC(=O)CN1CCC(c2nc3ccccc3[nH]2)CC1	i	nt	i	nt	nt	i
CCOC(=O)c1ccc(NC(=O)c2cccc(S(=O)(=O)N3c4ccccc4CC3C)c2)s1 (centres undefined)	83.1	i	i	i	i	i
CCn1c(C)[n+](Cc2ccccc2)c2ccc(Cl)cc21	i	28	i	33	i	i
Cc1sc2ncnc(NCCc3ccc(S(N)(=O)=O)cc3)c2c1C	i	51	i	58	i	i
O=C(CNCc1ccccc1)NCCCN1CCCC1=O	i	nt	i	nt	nt	i
CCn1c(NN)nc2sc3c(c2c1=O)CCC3	nt	i	i	i	i	i
C[n+]1cc(C(=O)N2CCCCC2)ccc1/C=C/c1c[nH]c2ccccc12	i	i	i	i	i	i
O=C(CCCN1C(=O)S/C(=C\c2ccccc2)C1=O)NNC(=O)c1ccccc1O	83	i	i	i	63	i
Cc1sc2ncnc(NC3CCN(Cc4ccccc4)CC3)c2c1C	i	32.5	i	33.9	i	i
Cn1c(=O)c(C(=O)NCC2CCCO2)c(O)c2ccccc21 (centres undefined)	i	i	i	i	i	i
Fc1ccccc1/C=N/NC(=S)Nc1ccc(Cl)cc1Cl	i	i	i	i	94	i
